Six compounds from PubChem BioAssay (NCATS) can be followed below.

Each structure is given as a SMILES string. Records with an inconclusive call do not appear. Activity calls are given as the source filed them. Unless noted, the call rests on the fitted dose curve; in most records, active means well fitted curve in either direction with a large enough effect (not every such curve was filed as active); inconclusive means small, poorly fitted or top-dose-only effect, or another doubt; inactive means flat fitted curve, though single readings scatter.

For assay [1], the target named is Lysosomal acid glucosylceramidase (Homo sapiens) (UniProt P04062). The assay is described as follows: Glucocerebrosidase-p2 (AID 348; in the data active means potency below about 10 µM; further: potency means the concentration at half of the fitted maximal effect). To be noted: purified GBA, blue fluorogenic substrate, 40 min. The method in brief: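 Compounds titrated from 0.6 nM upwards against 0.2 nM enzyme in pH 5.9 citric acid/KH2PO4, taurocholate, tween-20; blue fluorogenic substrate 80 uM, 40 min room temperature, stopped and read Ex 365/Em 440 for AC50.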
Lysosomal acid glucosylceramidase (Homo sapiens), sequence (P04062 whole entry, looked up): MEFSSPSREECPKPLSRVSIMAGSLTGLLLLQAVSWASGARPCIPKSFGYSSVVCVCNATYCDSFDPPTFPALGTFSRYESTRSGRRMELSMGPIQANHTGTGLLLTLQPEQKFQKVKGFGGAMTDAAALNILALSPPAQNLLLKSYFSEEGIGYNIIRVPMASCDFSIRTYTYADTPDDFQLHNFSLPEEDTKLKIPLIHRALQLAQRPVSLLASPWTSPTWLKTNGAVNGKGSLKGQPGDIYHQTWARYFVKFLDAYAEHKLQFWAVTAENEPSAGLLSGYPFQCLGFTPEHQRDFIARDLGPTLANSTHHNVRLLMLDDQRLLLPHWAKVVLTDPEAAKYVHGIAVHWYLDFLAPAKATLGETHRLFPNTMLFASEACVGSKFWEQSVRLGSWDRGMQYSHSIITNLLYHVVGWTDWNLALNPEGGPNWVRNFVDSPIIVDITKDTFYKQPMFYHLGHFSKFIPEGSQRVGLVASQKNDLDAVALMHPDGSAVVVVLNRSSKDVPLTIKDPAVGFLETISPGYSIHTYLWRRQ

Assay [2] can be described thus: AP1 Signaling Pathway (AID 357).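 Further: ME-180 reporter cells stimulated with EGF at its EC50 level; on the % scale 0 is the no-effect control and ±100 the full control effect.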 To be noted: ME-180 AP-1-bla reporter, EGF-induced, beta-lactamase ratio, 5 h; at 7.69 µM (top of the series) unless noted. The method in brief: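 Beta-lactamase reporter under AP-1 response element, ME-180 background. Stimulus: EC50 EGF. Compound exposure 5 h, 37 °C. Detection: CCF4, 2.5 h RT, 460/530 nm. Values: AC50 from titration.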

Assay [3] deals with Cytochrome P450 1A2 (Homo sapiens) (UniProt P05177). Briefly: p450-cyp1a2 (AID 410; calls by dose curve; further: potency means the concentration at half of the fitted maximal effect;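 on activity change, negative = inhibition: -100% = full effect of reference inhibitor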). Particulars: recombinant CYP1A2, luciferin-ME demethylation, luminescence; series mostly up to 57 µM. In short, it runs like this: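 Human CYP1A2 (20nM) demethylated Luciferin-ME at its Km (100uM) in 100mM KPO4. After 10 min compound preincubation, NADPH regeneration ran the reaction 60 min at room temperature. Luciferin was read by luminescence, normalized to 57 uM furafylline.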
Cytochrome P450 1A2 (Homo sapiens), sequence (P05177 whole entry, looked up): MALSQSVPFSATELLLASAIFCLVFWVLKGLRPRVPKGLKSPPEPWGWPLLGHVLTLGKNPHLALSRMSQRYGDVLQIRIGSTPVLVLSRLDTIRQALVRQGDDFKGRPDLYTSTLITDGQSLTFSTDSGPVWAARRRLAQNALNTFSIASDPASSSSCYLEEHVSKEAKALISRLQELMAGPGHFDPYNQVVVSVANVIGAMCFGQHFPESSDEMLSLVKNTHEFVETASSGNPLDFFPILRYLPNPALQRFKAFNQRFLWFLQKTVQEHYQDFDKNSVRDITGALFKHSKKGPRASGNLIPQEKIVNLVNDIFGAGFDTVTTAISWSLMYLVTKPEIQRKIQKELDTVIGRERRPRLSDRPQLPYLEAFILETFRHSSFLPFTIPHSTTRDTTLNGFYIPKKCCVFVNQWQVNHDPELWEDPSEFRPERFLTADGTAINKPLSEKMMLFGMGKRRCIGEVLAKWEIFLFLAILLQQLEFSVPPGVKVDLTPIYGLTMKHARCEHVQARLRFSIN

Assay [4] can be described thus: NFAT Signaling Pathway (AID 444).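 Further: carbachol stimulus at about its EC50 of 1 µM final; on the % scale 0 is the no-effect control and ±100 the full control effect.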 Particulars: Jurkat NFAT-bla M1, carbachol, beta-lactamase ratio, 5 h; at 7.69 µM (top of the series) unless noted. The method in brief: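 Jurkat cells carrying an NFAT-driven β-lactamase reporter and co-transfected muscarinic M1 receptor were treated with compound plus carbachol (1 uM final, an EC50 level) for 5 h at 37 °C. CCF4 loading followed for 1 h at RT; 460/530 nm ratio gave %activity.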

The nature of assay [5]: Stat Signaling Pathway (AID 446).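 Further: ME-180 cervical cancer cells given 40 pM IL-6 alongside compound; SIE-controlled beta-lactamase reporter measured as 460/530 nm FRET emission ratio; on the % scale 0 is the no-effect control and ±100 the full control effect.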 To be noted: ME-180 SIE beta-lactamase reporter, IL-6 stimulated, 5 h; at 7.69 µM (top of the series) unless noted. In short, it runs like this: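 ME-180 SIE-bla cells; overnight plating; cpd + IL-6 40 pM, 5 h, 37 C; LiveBLAzer 2.5 h RT; 460/530 nm emission ratio. Normalized to 300 pM IL-6 and 125 nM JAK inhibitor controls.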
In assay [6] the target is Glucocorticoid receptor (Homo sapiens) (UniProt P04150). Briefly: GR-GFP Redistribution (AID 450;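 active means compounds whose dose series gives a full or clear partial fitted curve of increased nuclear translocation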; further: potency means the concentration at half of the fitted maximal effect). Particulars: U2OS GR-GFP nuclear translocation, laser cytometry, 2 h.
Glucocorticoid receptor (Homo sapiens), sequence (P04150 whole entry, looked up, the tested form may be a part): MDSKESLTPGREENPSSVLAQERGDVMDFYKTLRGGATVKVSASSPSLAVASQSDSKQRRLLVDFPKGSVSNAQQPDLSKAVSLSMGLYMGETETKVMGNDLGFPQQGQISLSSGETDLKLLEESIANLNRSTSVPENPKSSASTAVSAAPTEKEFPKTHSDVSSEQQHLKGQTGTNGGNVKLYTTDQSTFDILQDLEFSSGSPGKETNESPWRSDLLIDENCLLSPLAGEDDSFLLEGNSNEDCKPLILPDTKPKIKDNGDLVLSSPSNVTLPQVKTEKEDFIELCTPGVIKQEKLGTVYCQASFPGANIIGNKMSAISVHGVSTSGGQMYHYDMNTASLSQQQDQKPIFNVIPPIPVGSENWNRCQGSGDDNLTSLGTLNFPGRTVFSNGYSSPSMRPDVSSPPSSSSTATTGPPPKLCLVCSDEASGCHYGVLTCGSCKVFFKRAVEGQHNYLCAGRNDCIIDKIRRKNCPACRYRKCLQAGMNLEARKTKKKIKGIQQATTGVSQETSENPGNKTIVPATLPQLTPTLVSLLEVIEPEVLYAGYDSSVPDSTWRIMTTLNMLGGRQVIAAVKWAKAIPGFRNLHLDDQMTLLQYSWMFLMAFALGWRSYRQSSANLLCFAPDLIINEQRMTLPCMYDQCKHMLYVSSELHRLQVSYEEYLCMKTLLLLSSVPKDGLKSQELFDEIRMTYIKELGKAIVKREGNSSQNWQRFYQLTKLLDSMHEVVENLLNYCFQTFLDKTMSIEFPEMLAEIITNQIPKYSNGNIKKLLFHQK
Assay [7] has the same target. Briefly: GR-EFC Redistribution (AID 451; calls by dose curve; further: potency means the concentration at half of the fitted maximal effect). Particulars: CHO-K1 GR-EFC translocation, beta-gal luminescence, 2 h. The method in brief: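 CHO-K1 cells stably expressing nuclear-localized β-gal enzyme acceptor and GR fused C-terminally to the enzyme donor fragment; ligand-driven nuclear translocation restores β-gal by complementation. Compounds titrated up to 46 uM final, 2 h at 37 °C; luminescence read.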

Assay [8] concerns the target Mitogen-activated protein kinase 10 (Mus musculus) (UniProt Q61831). Briefly: JNK3 AlphaScreen Assay (AID 530).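 Further: kinase came from lysate of stimulated human HepG2 cells; on the % scale 0 is the no-effect control and ±100 the full control effect.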 Particulars: JNK3 lysate, c-Jun phosphorylation; series mostly up to 57.1 µM. In short, it runs like this: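 JNK3 came from HepG2 lysates pre-activated with IL-1beta and TNF-alpha and phosphorylated biotinylated GST-cJun (1-79) at 10 uM ATP, pH 7.6, room temperature. Compounds were titrated. AlphaScreen signal used anti-phospho-cJun (Ser73) antibody.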
On the technique in general: Bead proximity is the source of the signal in Alpha formats.

The target in assay [9] is 3',5'-cyclic-AMP phosphodiesterase 4B (Homo sapiens) (UniProt Q07343). The assay is described as follows: qHTS Assay for Inhibitors of PDE-IV (AID 607; active means well fitted activation curve with a large enough effect in the main read-out, with a control signal flat, not every such curve was filed as active; further: % of control where 0% means no effect). Particulars: HEK293 ACTOne CNG channel cells, membrane potential fluorescence; series mostly up to 22.9 µM. The method in brief:
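ACTOne HEK293 cells carry a modified cAMP-gated CNG channel and express endogenous PDE4; plated 1000 cells/well, compounds up to 22.9 uM final. Membrane-potential dye fluorescence (ex 535/em 590) was read; parental cells received 10 uM forskolin + 100 uM RO 20-1724.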
For orientation: Quantitative high-throughput screening tests each substance at several concentrations.

In assay [10] the target is Cytochrome P450 3A4 (Homo sapiens) (UniProt P08684). The assay is described as follows: qHTS Assay for Activators of Cytochrome P450 3A4 (AID 885; active means well fitted curve in the direction sought with a large enough effect; an effect the other way counts as inactive or inconclusive; further: nearly all actives have a fitted effect of over 65% in size). To be noted: recombinant CYP3A4, Luciferin-PPXE luminescence, 60 min; series mostly up to 57.1 µM. The method in brief:
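20nM CYP3A4 + 25uM Luciferin-PPXE (=KM), 200mM KPO4; cpd 10 min RT; NADPH regen, 60 min RT; stop w/ detection buffer, 20 min; luminescence. Normalized to 57 uM ketoconazole.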

A short description of assay [11]: qHTS Assay for Lipid Storage Modulators (AID 1519; calls by dose curve). To be noted: Drosophila S3 cells, BODIPY lipid droplet/cell ratio, laser cytometry, cells loaded with oleic acid; for activity change, negative = inhibition: at 57.5 µM (top of the series). The method in brief: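 Cells seeded at 5,000 per well were treated with compounds over a concentration series and loaded with oleic acid (400 uM, as added). Lipid droplet fluorescence (488 nm excitation, 500-530 nm channel) was read by laser-scanning cytometry and normalized to 20 uM Triacsin C.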

Assay [12] in a line: Primary qHTS for small molecule stabilizers of the endoplasmic reticulum resident proteome: Secreted ER Calcium Modulated Protein (SERCaMP) assay (AID 1508630; active means well fitted curve in the direction sought with a large enough effect; an effect the other way counts as inactive or inconclusive; further: on the % scale 0 is the no-effect control and ±100 the full control effect). Particulars: SH-SY5Y GLuc-SERCaMP (Gaussia luciferase released on ER calcium loss) secretion, thapsigargin, luminescence; series mostly up to 38.4 µM. The method in brief:
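GLuc-SERCaMP-expressing SH-SY5Y cells, pretreated 16 h with compound, are challenged with thapsigargin to empty ER calcium stores; after 4 h, coelenterazine is added directly to the medium and luminescence is imaged.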

Assay [13] addresses Cytochrome P450 2C19 (Homo sapiens) (UniProt P33261). The assay is described as follows: qHTS Assay for Inhibitors and Substrates of Cytochrome P450 2C19 (AID 899; active means well fitted curve in the direction sought with a large enough effect; an effect the other way counts as inactive or inconclusive; further: potency means the concentration at half of the fitted maximal effect; nearly all actives have a fitted effect of over 60% in size). Particulars: recombinant CYP2C19, luciferin-H EGE luminescence; series mostly up to 57.1 µM. In short, it runs like this:
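NADPH-dependent conversion of Luciferin-H EGE (10uM, at KM) by 5nM enzyme in 50mM KPO4, 60 min at 37C following 10 min compound preincubation. Stopped with luciferin detection buffer; luminescence read after 20 min.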

A short description of assay [14]: Confirmation and Secondary Assay for Modulators of Hemoglobin Beta Chain Splicing at IVS2 654 locus (AID 910; active means well fitted curve in the direction sought with a large enough effect; an effect the other way counts as inactive or inconclusive;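 further: per-well total GFP intensity by laser scanning cytometry after 2-day treatment; % of control where 0% means no effect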). Particulars: HeLa EGFP-654 splicing reporter, GFP fluorescence, 48 h; series mostly up to 38.3 µM. The method in brief: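 HeLa cells stably carrying EGFP interrupted by mutant beta-globin IVS2-654 intron (CMV-driven) were treated with compound for 2 days at 37C; corrected splicing was scored as total peak GFP intensity per well (488 nm excitation, 500-520 nm emission).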

Assay [15] is described as follows: Confirmation and Secondary Assay for Modulators of Hemoglobin Beta Chain Splicing at IVS2 705 locus (AID 930; active means well fitted curve in the direction sought with a large enough effect; an effect the other way counts as inactive or inconclusive;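 further: HeLa cells stably expressing the EGFP-705 splicing reporter; % of control where 0% means no effect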). Particulars: HeLa EGFP-705 splicing reporter, GFP fluorescence, 48 h; series mostly up to 38.3 µM. In short, it runs like this:
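Restored EGFP fluorescence after 2-day compound exposure reports splicing correction in IVS2-705 EGFP reporter HeLa cells; positive control was 500 nM splice-blocking PNA oligo. Signal measured as well total peak GFP intensity (488 nm excitation).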

Assay [16] concerns the target Ubiquitin carboxyl-terminal hydrolase 1 (Homo sapiens) (UniProt O94782). Briefly: Inhibitors of USP1/UAF1: Pilot qHTS (AID 504865; active means well fitted curve in the direction sought with a large enough effect; an effect the other way counts as inactive or inconclusive;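 further: rhodamine fluorescence freed from ubiquitin-rhodamine substrate followed over time; top concentration of the series differs between compounds; on the % scale 0 is the no-effect control and ±100 the full control effect; nearly all actives have a fitted effect of over 35% in size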). Particulars: purified USP1/UAF1, Ub-rhodamine cleavage fluorescence; series mostly up to 54.9 µM. The method in brief: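 Kinetic fluorescence assay: 1nM USP1/UAF1, 15 min compound preincubation, then 150nM Ub-Rho; 480/540 nm.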
[17] abbreviates: measured here: cell count channel max response.
Where [18] appears, read: measured here: lipid channel max response.

Cytochrome P450 3A4 (Homo sapiens), sequence (P08684 whole entry, looked up): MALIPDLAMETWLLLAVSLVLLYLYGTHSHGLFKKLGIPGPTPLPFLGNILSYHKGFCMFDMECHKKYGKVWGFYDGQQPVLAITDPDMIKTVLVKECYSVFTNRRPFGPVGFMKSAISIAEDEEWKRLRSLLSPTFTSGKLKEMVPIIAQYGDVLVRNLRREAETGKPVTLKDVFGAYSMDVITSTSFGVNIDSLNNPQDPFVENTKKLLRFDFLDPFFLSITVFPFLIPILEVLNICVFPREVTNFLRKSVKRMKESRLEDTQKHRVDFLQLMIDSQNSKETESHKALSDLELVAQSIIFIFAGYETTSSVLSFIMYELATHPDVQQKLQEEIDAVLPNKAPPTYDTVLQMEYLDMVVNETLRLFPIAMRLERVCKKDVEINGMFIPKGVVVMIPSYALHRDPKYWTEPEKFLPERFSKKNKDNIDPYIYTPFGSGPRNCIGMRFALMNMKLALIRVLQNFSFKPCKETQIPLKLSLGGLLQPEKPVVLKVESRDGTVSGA
3',5'-cyclic-AMP phosphodiesterase 4B (Homo sapiens), sequence (Q07343 whole entry, looked up): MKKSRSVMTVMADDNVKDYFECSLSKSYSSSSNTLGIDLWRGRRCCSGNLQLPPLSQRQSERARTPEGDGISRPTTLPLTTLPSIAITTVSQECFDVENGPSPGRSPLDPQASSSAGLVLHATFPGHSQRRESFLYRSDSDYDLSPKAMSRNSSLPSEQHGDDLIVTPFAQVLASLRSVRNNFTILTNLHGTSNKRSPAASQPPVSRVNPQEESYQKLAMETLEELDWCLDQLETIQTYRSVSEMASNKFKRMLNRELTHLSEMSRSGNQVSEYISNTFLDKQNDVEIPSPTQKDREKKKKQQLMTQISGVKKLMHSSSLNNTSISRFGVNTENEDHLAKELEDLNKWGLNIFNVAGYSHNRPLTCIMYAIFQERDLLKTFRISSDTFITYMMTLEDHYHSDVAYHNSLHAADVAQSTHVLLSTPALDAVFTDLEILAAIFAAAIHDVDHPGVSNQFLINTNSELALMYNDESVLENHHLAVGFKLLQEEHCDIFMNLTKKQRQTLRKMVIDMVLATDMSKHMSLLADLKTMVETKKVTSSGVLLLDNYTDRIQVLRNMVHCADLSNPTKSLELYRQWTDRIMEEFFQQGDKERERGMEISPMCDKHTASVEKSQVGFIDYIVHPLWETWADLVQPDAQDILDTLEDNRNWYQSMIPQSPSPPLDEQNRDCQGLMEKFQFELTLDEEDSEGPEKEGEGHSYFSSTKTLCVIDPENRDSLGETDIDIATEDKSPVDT
Ubiquitin carboxyl-terminal hydrolase 1 (Homo sapiens), sequence (O94782 whole entry, looked up): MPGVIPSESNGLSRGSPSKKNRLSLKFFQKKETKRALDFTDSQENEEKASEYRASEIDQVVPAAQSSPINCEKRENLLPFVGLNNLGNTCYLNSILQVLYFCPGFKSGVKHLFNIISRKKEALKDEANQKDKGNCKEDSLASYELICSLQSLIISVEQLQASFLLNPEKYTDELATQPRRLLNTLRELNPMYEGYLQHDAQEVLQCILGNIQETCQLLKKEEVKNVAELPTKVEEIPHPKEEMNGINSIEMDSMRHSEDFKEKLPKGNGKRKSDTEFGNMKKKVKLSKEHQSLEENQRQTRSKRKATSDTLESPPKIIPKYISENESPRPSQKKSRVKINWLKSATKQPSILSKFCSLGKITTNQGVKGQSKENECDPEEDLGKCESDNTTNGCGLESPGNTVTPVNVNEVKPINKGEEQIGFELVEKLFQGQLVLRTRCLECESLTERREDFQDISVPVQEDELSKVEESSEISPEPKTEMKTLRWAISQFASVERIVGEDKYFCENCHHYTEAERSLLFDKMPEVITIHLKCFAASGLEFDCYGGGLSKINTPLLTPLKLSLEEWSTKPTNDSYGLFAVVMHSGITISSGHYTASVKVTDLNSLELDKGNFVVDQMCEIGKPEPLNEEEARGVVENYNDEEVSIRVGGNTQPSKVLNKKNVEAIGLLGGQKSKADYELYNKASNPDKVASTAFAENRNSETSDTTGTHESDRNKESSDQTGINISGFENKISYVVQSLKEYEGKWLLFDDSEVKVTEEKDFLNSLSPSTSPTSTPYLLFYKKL
Cytochrome P450 2C19 (Homo sapiens), sequence (P33261 whole entry, looked up): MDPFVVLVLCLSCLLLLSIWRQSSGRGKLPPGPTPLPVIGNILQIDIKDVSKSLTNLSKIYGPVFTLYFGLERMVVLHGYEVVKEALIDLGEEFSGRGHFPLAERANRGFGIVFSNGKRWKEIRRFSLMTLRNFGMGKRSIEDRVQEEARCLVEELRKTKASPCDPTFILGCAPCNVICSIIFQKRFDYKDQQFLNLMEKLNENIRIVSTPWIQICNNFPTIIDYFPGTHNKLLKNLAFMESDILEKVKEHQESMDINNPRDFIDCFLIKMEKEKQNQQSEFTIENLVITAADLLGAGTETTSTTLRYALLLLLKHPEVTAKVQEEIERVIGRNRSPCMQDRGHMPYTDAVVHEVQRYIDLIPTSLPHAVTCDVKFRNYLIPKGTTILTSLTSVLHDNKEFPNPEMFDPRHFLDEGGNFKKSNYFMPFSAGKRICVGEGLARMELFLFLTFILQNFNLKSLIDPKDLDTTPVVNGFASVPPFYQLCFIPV

In the case of `COc1ncc2nc(-c3cc(F)cc(F)c3)c(=O)n(CCC#N)c2n1`, the Potency in [1] was > 11.4 µM (inactive); in assay [3] it was 6.31 µM (active); in assay [6], > 9.22 µM (inactive); in assay [7], > 46 µM (inactive). The activity change, negative = inhibition in assay [2] was 2.61% (inactive); in [4] it was -5.52% (inactive); in assay [11], 5.74% (inactive). Moreover, the activity, negative = inhibition in assay [5] is -7.47% (inactive). In addition, the compound was classed as inactive in assay [8]. The Potency result in assay [9], in [10] and in assay [12] was “inactive” throughout. Further, the max response stood at 17.3% in assay [11] (setting [17]) and 25.6% in [11] (setting [18]).

As to `Cc1nc2cnc(Oc3cccc(Cl)c3)nc2n(CCC#N)c1=O`, the Potency in [1] was > 11.4 µM (inactive); in assay [3], 15.8 µM (active); in assay [6], > 9.22 µM (inactive); in assay [7], > 46 µM (inactive). The activity change, negative = inhibition is -16% (inactive) in [2], 1.8% (inactive) in [4] and 3.95% (inactive) in assay [11]. Also, the activity, negative = inhibition in assay [5] is -7.79% (inactive). For the same compound, the compound was called inactive in assay [8]. Moreover, the Potency result in assay [9], in assay [10] and in assay [12] was “inactive” in each case. In addition, the max response in assay [11] (setting [17]) was found to be 19.7%; in [11] (setting [18]) it was 26.1%.

Take `COC(=O)N1CCC2(CCN(Cc3cc(C(F)(F)F)cc(C(F)(F)F)c3)CC2)CC1`: the results for the Potency in [1] and in [7] were > 11.4 µM (inactive) and > 46 µM (inactive), respectively. The values for the activity change, negative = inhibition in assay [2], in [4] and in assay [11] were -23.4% (inactive), -22.9% (inactive) and 2.7% (inactive), respectively. Besides, the Potency result in [3] and in [12] was “inactive” throughout. The activity, negative = inhibition in [5] was 0.155% (inactive). In addition, the call in [8] was inactive. Further, the max response in [11] (setting [17]) was -2.08%; in [11] (setting [18]), 2.77%.

In the case of `Cc1ccccc1-c1cncnc1Nc1ccc(F)cc1`, the Potency in [1] is > 11.4 µM (inactive); in assay [3], 10 µM (active); in [6] it was > 46 µM (inactive); in [7], > 46 µM (inactive); in assay [13], 5.01 µM (active). Also, the activity change, negative = inhibition in assay [2] is 15.1% (inactive); in assay [4], 3.46% (inactive); in assay [11], 6.79% (inactive). Also, in assay [5], the activity, negative = inhibition is 32.1% (inactive). For the same compound, the compound was classed as inactive in assay [8], in assay [14] and in assay [15]. The Potency result in assay [10], in assay [16] and in assay [12] was “inactive” in each case. The max response is -4.87% in [11] (setting [17]) and 2.59% in assay [11] (setting [18]).

In the case of `COc1ncc2nc(-c3cccs3)c(=O)n(-c3ccccc3)c2n1`, the Potency was > 11.4 µM (inactive) in assay [1], 2 µM (active) in assay [3], > 9.22 µM (inactive) in assay [6] and > 46 µM (inactive) in assay [7]. Moreover, the activity change, negative = inhibition in assay [2] is -4.36% (inactive); in assay [4], -4.96% (inactive); in [11], -3.04% (inactive). Also, in assay [5], the activity, negative = inhibition was 17.5% (inactive). For the same compound, the result in assay [8] was inactive. The Potency result in assay [9] and in [12] was “inactive” in each case. In addition, the max response is -0.0529% in [11] (setting [17]) and -2.75% in assay [11] (setting [18]).

With `CN(C)Cc1ccccc1-c1cc(Nc2ccccc2)ncn1`, the Potency in assay [1] is > 11.4 µM (inactive); in assay [3] it was 15.8 µM (active); in assay [6] it was > 46 µM (inactive); in [7], > 46 µM (inactive). Moreover, the figures for the activity change, negative = inhibition in assay [2], in [4] and in assay [11] were 1.09% (inactive), -10.2% (inactive) and 4.87% (inactive), respectively. Further, the activity, negative = inhibition in [5] is 9.68% (inactive). For the same compound, the compound was classed as inactive in assay [8], in [14] and in [15]. Also, the max response was determined as 5.64% in assay [11] (setting [17]) and 12.4% in assay [11] (setting [18]). The Potency result in [16] and in assay [12] was “inactive” throughout.
